In PubChem BioAssay (EPA / NIEHS) one finds outcome and AC50 data, which are given here for ten molecules.

Records with an inconclusive call do not appear. Active and inactive are the calls of the source. Rule for the calls, unless noted: active = hit-call score of the fitted dose curve at least 0.9, where 1 is the maximum; inactive = score below 0.9.

In experiment [1] the target is Bile acid receptor (Homo sapiens) (UniProt Q96RI1). The experiment can be described thus: ATG_FXR_TRANS: Attagene TRANS-FACTORIAL HepG2 Assay for Farnesoid X Receptor (FXR) (AID 2282979; active = hit-call score of the fitted dose curve at least 0.9, where 1 is the maximum;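 note: hits raise reporter mRNA above DMSO so AC50 marks FXR activation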). The settings on record: HepG2 Attagene TRANS FXR-GAL4 reporter transcription. The method in brief:
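HepG2 cells transiently transfected with reporter constructs in which a chimeric FXR-GAL4 protein drives a GAL4-UAS reporter; 24 h compound exposure. Reporter mRNA measured by RT-PCR, FAM labelling, HpaI digestion and capillary electrophoresis; gain-of-signal versus DMSO.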

Experiment [2] has as its target Oxysterols receptor LXR-alpha (Homo sapiens) (UniProt Q13133). The experiment can be described thus: ATG_LXRa_TRANS: Attagene TRANS-FACTORIAL HepG2 Assay for human Liver X Receptor alpha (LXRa) (AID 2282980; active = hit-call score of the fitted dose curve at least 0.9, where 1 is the maximum). Particulars: HepG2 Attagene TRANS reporter, LXRa transactivation. The method in brief: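 HepG2 cells were transiently transfected with multiplexed reporter units driven by chimeric LXRa–GAL4 fusion proteins, then dosed for 24 h. Reporter mRNA was quantified by RT-PCR, fluorescent labelling and capillary electrophoresis; gain of signal fitted against DMSO baseline.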

Experiment [3] concerns the target Oxysterols receptor LXR-beta (Homo sapiens) (UniProt P55055). In words: ATG_LXRb_TRANS: Attagene TRANS-FACTORIAL HepG2 Assay for human Liver X Receptor beta (LXRb) (AID 2282981; active = hit-call score of the fitted dose curve at least 0.9, where 1 is the maximum). The settings on record: HepG2 Attagene TRANS GAL4-LXRb reporter, mRNA. The method in brief:
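Liver-derived HepG2 cells transfected with Gal4-responsive reporters were dosed for 24 h. Activation was scored as rise in reporter mRNA, by RT-PCR and capillary electrophoresis, above DMSO baseline.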

For experiment [4], the target named is Hepatocyte nuclear factor 4-alpha (Homo sapiens) (UniProt P41235). The experiment can be described thus: ATG_HNF4a_TRANS: Attagene TRANS-FACTORIAL HepG2 Assay for human Hepatocyte Nuclear Factor 4 alpha (HNF4a) (AID 2282982; active = hit-call score of the fitted dose curve at least 0.9, where 1 is the maximum). The settings on record: HepG2 HNF4a transactivation reporter, mRNA readout. The method in brief: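 Using HepG2 liver cells transfected with GAL4-UAS reporter units, chemical-induced mRNA increases were assessed after 24 hours. Fluorescent RT-PCR fragments were separated by capillary electrophoresis and compared with DMSO negative controls.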

A short description of experiment [5]: ATG_M_06_TRANS: Attagene TRANS-FACTORIAL HepG2 Assay for M06 Transcription Factor (Internal Marker) (AID 2282983; active = hit-call score of the fitted dose curve at least 0.9, where 1 is the maximum;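 note: reporter transcript level by RT-PCR then capillary electrophoresis fluorescence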). The settings on record: HepG2 Attagene TRANS M06 internal marker reporter. In a few lines:
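In this multiplexed HepG2 system, compounds are incubated 24 h with cells carrying GAL4-UAS reporter units. Reporter RNA is amplified and resolved by capillary electrophoresis, and induction is scored against DMSO.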

Experiment [6] in a line: ATG_M_32_TRANS: Attagene TRANS-FACTORIAL HepG2 Assay for M32 Transcription Factor (Internal Marker) (AID 2282984; active = hit-call score of the fitted dose curve at least 0.9, where 1 is the maximum;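 note: transcript level of a background control reporter unit measured by RT-PCR and capillary electrophoresis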). The settings on record: HepG2 Attagene TRANS M32 internal marker reporter. In a few lines:
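Fluorescence-detected mRNA induction, HepG2 liver cells, 24 h after dosing. Multiple GAL4-UAS reporter units introduced by transient transfection; background-control endpoint analysed for gain of signal against DMSO.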

The target of experiment [7] is Nuclear receptor subfamily 4 group A member 2 (Homo sapiens) (UniProt P43354). The experiment can be described thus: ATG_NURR1_TRANS: Attagene TRANS-FACTORIAL HepG2 Assay for human Nuclear Receptor Related Protein 1 (NURR1) (AID 2282985; active = hit-call score of the fitted dose curve at least 0.9, where 1 is the maximum). The settings on record: HepG2 Attagene TRANS reporter, mRNA readout. In a few lines: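 Chimeric NR-Gal4 proteins were expressed in human HepG2 cells bearing GAL4-UAS reporter units, and induced reporter mRNA was quantified 24 h post-dosing by RT-PCR and capillary electrophoresis.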

In experiment [8] the target is Transcriptional activator Myb (Homo sapiens) (UniProt P10242). In words: ATG_Myb_CIS: Attagene CIS-FACTORIAL HepG2 Assay for human Myeloblastosis (Myb) Proto-Oncogene Transcription Factor (AID 2282986). The settings on record: HepG2 Attagene CIS-FACTORIAL Myb reporter transcription; actives raise or lower the signal. In a few lines:
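Endogenous transcription factor activity at a Myb-responsive cis element is reported in human liver HepG2 cells after 24 h chemical treatment. Reporter mRNA is detected by RT-PCR and capillary electrophoresis fluorescence, with DMSO as baseline.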

Experiment [9] is described as follows: ATG_NFI_CIS: Attagene CIS-FACTORIAL HepG2 Assay for human Nuclear Factor I (NFI) (AID 2282989). The settings on record: HepG2 cis-regulatory reporter, NFI response element transcription; actives raise or lower the signal. The method in brief: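 HepG2 cells transiently transfected with cis-element-driven multiplexed reporter transcription units, dosed for 24 h. Reporter mRNA quantified by RT-PCR, fluorescent labelling, HpaI digestion and capillary electrophoresis; bidirectional fit versus DMSO baseline.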

In experiment [10] the target is Myc proto-oncogene protein (Homo sapiens) (UniProt P01106). The experiment can be described thus: ATG_Myc_CIS: Attagene CIS-FACTORIAL HepG2 Assay for human Myelocytomatosis (Myc) Proto-Oncogene Transcription Factor (AID 2282990). The settings on record: HepG2, Attagene cis-reporter transcription factor activity; actives raise or lower the signal. In a few lines:
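HepG2 cells transiently transfected with multiple cis-promoter-driven reporter transcription units, so endogenous TF activity is read. After 24 h compound exposure, reporter mRNA was quantified by RT-PCR, 6-FAM labelling, HpaI digestion and capillary electrophoresis; bidirectional fit versus DMSO.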

The nature of experiment [11]: ATG_NRF2_ARE_CIS: Attagene CIS-FACTORIAL HepG2 Assay for human Nuclear Factor Erythroid 2 Related Factor 2 (NFR2) response to Antioxidant Response Elements (ARE) (AID 2282992).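 For AC50: reporter mRNA level measured by RT-PCR and capillary electrophoresis fluorescence.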 Particulars: HepG2 Attagene ARE/NRF2 reporter, transcription factor activity; actives raise or lower the signal. The method in brief:
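Fluorescence intensity of reporter-specific cDNA fragments, separated by capillary electrophoresis, reflects mRNA induction in transfected HepG2 cells at 24 h. Activity is fitted bidirectionally, DMSO serving as baseline.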

Experiment [12] can be described thus: ATG_Oct_MLP_CIS: Attagene CIS-FACTORIAL HepG2 Assay for human Octamer-Binding Transcription Factor (Oct) (AID 2282993). Particulars: HepG2 Attagene cis-factorial Oct reporter, mRNA; actives raise or lower the signal. The method in brief: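 HepG2 cells transiently transfected with cis-promoter-driven multiplexed reporter transcription units, dosed for 24 h. Reporter mRNA quantified by RT-PCR, fluorescent labelling, HpaI digestion and capillary electrophoresis; bidirectional fits versus DMSO baseline.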

For experiment [13], the target named is Cellular tumor antigen p53 (Homo sapiens) (UniProt P04637). The experiment can be described thus: ATG_p53_CIS: Attagene CIS-FACTORIAL HepG2 Assay for human p53 Transcription Factor (AID 2282994). The settings on record: HepG2 p53 cis-element reporter, Attagene mRNA; actives raise or lower the signal. In a few lines: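 Transiently transfected HepG2 (multiple cis reporter transcription units); exposure 24 h; reporter RNA via RT-PCR, 6-FAM extension, 2 h HpaI digest at 37 C, CE detection; DMSO baseline.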

Experiment [14] deals with Nuclear respiratory factor 1 (Homo sapiens) (UniProt Q16656). In words: ATG_NRF1_CIS: Attagene CIS-FACTORIAL HepG2 Assay for human Nuclear Respiratory Factor 1 (NRF1) Orphan Gene (AID 2282987). The settings on record: HepG2 NRF1 cis-element reporter, Attagene multiplex; actives raise or lower the signal. In a few lines: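 Human hepatoma HepG2 cells carrying transfected promoter-regulated reporter units were incubated with test chemicals for 24 h. Reporter transcripts were measured by RT-PCR plus capillary electrophoresis, and endpoints derived by bidirectional fitting with DMSO as baseline.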

Experiment [15] can be described thus: ATG_NF_kB_CIS: Attagene CIS-FACTORIAL HepG2 Assay for human Nuclear Factor Kappa B (NF-kB) (AID 2282991). Particulars: HepG2 Attagene cis-factorial NF-kB reporter mRNA; actives raise or lower the signal. The method in brief:
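Multiplexed cis-reporter assay in transiently transfected HepG2. 24 h treatment; RNA isolated, RT-PCR, labelled fragments resolved by CE. DMSO baseline.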

The target of experiment [16] is Glucocorticoid receptor (Homo sapiens) (UniProt P04150). In words: ATG_GR_TRANS: Attagene TRANS-FACTORIAL HepG2 Assay for human Glucocorticoid Receptor (GR) (AID 2282978; active = hit-call score of the fitted dose curve at least 0.9, where 1 is the maximum;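 note: activators score as hits since higher reporter transcript over DMSO is fitted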). The settings on record: HepG2 Attagene TRANS GR reporter, mRNA transcription. The method in brief:
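Multiplexed TRANS reporter system, HepG2; 24 h exposure; RNA → oligo(dT) RT → reporter-specific PCR → 6-FAM primer extension → HpaI cut → CE fluorescence. Gain-of-signal vs DMSO.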

The nature of experiment [17]: BSK_3C_TissueFactor: BioMAP Diversity Plus: 3C Assay for Tissue Factor Biomarker Activity (AID 2282997). The settings on record: BioMAP 3C HUVEC, tissue factor biomarker readout; actives raise or lower the signal. In a few lines:
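Readout: Tissue Factor ELISA. Cells: human primary umbilical vein endothelium. Time: 24 h after dosing. Analysis: bidirectional fit, DMSO baseline.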

Experiment [18] in a line: BSK_3C_uPAR: BioMAP Diversity Plus: 3C Assay for Urokinase-type plasminogen activator receptor (uPAR) Biomarker Activity (AID 2282998). The settings on record: BioMAP 3C HUVEC, uPAR biomarker ELISA; actives raise or lower the signal. The method in brief: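 Human umbilical vein endothelial primary cells were exposed to test chemical for 24 h. Cell-surface uPAR was then quantified by ELISA, and responses were fitted bidirectionally against DMSO as negative control and baseline.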

Chain of Transcriptional activator Myb (Homo sapiens) (P10242 whole entry, looked up): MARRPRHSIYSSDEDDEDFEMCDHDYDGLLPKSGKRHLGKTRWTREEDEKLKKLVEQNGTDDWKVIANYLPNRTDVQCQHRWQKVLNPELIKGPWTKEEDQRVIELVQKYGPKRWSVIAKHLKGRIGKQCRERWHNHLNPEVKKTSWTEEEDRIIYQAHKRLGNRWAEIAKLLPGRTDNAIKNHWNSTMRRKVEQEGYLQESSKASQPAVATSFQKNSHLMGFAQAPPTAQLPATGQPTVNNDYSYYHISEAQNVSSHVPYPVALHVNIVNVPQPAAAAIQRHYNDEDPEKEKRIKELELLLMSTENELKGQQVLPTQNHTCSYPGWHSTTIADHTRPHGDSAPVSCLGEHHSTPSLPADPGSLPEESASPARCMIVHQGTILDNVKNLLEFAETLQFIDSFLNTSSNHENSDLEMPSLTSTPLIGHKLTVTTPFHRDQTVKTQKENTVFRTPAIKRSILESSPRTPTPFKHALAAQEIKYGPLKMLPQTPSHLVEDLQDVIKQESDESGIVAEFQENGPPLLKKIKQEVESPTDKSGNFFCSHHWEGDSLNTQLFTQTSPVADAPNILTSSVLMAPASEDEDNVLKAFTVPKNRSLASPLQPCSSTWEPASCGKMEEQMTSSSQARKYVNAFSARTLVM
Chain of Hepatocyte nuclear factor 4-alpha (Homo sapiens) (P41235 whole entry, looked up, the tested form may be a part): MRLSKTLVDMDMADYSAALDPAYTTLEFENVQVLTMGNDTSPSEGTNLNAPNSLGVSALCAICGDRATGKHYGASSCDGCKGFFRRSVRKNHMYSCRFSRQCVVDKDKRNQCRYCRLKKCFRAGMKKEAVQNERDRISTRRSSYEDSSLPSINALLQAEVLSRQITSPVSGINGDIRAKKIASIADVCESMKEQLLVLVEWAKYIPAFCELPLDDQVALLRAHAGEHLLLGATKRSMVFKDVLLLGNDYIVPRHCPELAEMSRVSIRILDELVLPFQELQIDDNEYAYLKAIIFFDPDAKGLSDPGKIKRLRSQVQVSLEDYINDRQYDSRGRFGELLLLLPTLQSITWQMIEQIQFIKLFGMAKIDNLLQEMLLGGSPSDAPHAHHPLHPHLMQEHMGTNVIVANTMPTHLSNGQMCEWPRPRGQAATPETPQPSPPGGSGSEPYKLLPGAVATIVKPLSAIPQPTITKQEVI
Chain of Nuclear receptor subfamily 4 group A member 2 (Homo sapiens) (P43354 whole entry, looked up, the tested form may be a part): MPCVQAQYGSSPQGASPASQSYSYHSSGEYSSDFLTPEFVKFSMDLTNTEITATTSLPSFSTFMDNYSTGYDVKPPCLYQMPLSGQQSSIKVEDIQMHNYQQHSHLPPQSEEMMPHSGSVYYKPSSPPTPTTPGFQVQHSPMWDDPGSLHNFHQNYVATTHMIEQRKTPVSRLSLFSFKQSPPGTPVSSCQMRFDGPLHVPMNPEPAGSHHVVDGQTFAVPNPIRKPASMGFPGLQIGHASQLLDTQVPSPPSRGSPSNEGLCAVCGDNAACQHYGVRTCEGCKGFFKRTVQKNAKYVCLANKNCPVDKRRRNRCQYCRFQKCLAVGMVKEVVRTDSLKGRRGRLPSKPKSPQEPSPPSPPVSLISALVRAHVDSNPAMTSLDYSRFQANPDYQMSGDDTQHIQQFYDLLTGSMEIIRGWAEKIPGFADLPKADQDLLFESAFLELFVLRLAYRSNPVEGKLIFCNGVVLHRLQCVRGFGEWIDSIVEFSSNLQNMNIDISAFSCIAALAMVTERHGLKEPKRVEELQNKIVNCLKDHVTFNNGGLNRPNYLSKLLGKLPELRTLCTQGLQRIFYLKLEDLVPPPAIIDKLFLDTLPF
Chain of Oxysterols receptor LXR-beta (Homo sapiens) (P55055 whole entry, looked up, the tested form may be a part): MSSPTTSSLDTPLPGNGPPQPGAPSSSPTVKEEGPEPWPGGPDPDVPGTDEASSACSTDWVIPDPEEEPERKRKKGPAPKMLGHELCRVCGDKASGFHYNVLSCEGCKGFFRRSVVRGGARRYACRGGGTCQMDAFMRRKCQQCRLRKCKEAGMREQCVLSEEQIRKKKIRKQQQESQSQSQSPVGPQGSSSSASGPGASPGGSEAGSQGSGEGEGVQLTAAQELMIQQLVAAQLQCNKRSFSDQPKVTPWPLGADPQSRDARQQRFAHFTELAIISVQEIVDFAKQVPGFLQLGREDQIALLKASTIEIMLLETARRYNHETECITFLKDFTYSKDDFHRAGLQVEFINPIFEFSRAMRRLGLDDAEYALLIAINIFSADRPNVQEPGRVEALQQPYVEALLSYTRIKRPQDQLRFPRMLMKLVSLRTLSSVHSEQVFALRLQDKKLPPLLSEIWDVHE
Chain of Glucocorticoid receptor (Homo sapiens) (P04150 whole entry, looked up): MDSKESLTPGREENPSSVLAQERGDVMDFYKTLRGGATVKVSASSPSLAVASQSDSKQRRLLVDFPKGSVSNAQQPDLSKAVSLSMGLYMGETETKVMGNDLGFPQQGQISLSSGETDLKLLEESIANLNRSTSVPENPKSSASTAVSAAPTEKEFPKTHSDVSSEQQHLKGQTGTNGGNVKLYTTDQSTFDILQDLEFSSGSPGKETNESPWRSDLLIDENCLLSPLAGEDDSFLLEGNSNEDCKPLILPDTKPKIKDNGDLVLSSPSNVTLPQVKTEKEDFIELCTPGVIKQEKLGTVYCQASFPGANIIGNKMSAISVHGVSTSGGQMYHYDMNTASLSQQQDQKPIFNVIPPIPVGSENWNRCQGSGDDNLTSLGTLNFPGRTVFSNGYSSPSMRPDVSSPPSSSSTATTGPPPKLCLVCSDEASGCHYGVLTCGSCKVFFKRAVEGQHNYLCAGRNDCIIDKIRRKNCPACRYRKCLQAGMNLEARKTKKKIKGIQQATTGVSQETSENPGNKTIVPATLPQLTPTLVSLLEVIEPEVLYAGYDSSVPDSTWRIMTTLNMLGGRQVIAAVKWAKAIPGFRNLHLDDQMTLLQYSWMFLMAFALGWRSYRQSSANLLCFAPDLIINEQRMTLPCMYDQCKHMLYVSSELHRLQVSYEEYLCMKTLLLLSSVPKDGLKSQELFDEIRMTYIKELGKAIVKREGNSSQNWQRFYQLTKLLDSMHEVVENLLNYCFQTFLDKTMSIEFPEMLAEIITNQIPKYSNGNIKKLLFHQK
Chain of Bile acid receptor (Homo sapiens) (Q96RI1 whole entry, looked up, the tested form may be a part): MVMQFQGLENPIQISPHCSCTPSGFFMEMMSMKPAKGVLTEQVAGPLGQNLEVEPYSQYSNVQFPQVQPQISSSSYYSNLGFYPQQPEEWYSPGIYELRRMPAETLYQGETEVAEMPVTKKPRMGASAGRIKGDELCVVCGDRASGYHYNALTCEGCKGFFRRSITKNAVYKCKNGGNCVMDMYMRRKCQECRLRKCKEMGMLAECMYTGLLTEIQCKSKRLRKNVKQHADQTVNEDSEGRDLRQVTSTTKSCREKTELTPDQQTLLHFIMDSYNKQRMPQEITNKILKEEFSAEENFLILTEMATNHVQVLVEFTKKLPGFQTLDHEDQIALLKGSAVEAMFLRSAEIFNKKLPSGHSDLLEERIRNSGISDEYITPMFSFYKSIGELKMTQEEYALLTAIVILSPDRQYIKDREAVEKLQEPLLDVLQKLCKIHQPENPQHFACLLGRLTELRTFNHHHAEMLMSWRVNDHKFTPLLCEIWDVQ
Chain of Nuclear respiratory factor 1 (Homo sapiens) (Q16656 whole entry, looked up): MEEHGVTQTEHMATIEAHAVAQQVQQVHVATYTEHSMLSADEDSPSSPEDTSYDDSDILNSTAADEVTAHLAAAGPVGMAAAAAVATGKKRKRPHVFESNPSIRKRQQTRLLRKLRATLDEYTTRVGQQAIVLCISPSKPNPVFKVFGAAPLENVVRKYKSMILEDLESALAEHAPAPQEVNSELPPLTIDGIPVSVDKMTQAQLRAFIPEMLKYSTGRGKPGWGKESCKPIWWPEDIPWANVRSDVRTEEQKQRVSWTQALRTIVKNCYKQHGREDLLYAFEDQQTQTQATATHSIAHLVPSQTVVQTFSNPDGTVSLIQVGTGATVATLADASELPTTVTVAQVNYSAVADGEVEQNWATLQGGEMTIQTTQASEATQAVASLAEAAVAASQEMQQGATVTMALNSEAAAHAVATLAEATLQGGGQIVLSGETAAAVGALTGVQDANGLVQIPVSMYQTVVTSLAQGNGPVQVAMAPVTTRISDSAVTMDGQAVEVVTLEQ
Chain of Myc proto-oncogene protein (Homo sapiens) (P01106 whole entry, looked up): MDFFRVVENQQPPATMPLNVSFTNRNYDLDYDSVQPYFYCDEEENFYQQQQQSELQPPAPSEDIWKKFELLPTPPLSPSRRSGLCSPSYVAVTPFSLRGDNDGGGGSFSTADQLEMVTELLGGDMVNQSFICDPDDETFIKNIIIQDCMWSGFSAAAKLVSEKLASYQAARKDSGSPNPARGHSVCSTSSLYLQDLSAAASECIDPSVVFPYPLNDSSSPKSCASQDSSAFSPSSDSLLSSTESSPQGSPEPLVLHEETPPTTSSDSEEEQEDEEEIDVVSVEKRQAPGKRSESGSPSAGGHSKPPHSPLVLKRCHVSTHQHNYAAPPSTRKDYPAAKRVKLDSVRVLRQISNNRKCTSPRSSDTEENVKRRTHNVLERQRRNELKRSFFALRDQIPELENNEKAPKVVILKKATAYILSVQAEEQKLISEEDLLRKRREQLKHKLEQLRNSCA
Chain of Cellular tumor antigen p53 (Homo sapiens) (P04637 whole entry, looked up): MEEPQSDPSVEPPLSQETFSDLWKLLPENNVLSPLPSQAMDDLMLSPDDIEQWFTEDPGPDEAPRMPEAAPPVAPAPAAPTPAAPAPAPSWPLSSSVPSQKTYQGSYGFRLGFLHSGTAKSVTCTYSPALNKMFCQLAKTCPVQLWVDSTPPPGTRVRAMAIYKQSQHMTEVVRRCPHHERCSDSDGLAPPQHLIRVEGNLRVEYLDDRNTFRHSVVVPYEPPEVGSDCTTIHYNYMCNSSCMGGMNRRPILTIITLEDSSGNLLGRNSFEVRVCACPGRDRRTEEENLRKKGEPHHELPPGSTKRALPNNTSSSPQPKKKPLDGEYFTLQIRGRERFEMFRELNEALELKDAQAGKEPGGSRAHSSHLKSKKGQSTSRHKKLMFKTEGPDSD

In the case of `CC1CCC(C(C)(C)S)C(=O)C1` (stereo not drawn), the molecule was classed as inactive in experiment [1], in experiment [2], in experiment [3], in experiment [4], in experiment [5] and in [6]. For the same molecule, the call in experiment [7], in [8], in [9], in experiment [10], in [11] and in experiment [12] was inactive. In addition, the call in experiment [13] was inactive.
Turning to `CC(=O)c1ccccc1O`, the result in experiment [1], in [2], in [3], in experiment [6], in [8] and in experiment [14] was inactive. Also, the call in [9], in experiment [10], in [15], in experiment [11], in [12] and in experiment [13] was inactive.
For `CC1CCC(=O)C1=O` (stereo not drawn), the molecule was classed as inactive in experiment [16], in [7], in experiment [8], in [14], in experiment [9] and in [10]. The call in experiment [11] and in experiment [12] was inactive.
Consider `CC1=C(O)C(=O)C(C)O1` (stereo not drawn), for which the result in experiment [1], in experiment [3], in experiment [5], in [6], in experiment [7] and in experiment [8] was inactive. In addition, the outcome in [14], in experiment [9], in experiment [10], in experiment [15], in experiment [11] and in [12] was inactive. Also, the outcome in [13] was inactive.
In the case of `C=C(C)C(=O)OCCOC(=O)C(=C)C`, the result in experiment [16], in experiment [4], in [5], in experiment [6], in [8] and in experiment [9] was inactive. For the same molecule, the molecule was called inactive in experiment [10], in [15], in [11], in experiment [12] and in experiment [13].
Turning to `CC1(C)CC(O)CC(C)(C)N1[O]`, the outcome in experiment [1], in experiment [3], in experiment [4], in experiment [7], in experiment [8] and in experiment [14] was inactive. The call in experiment [9], in [10], in [15], in experiment [12], in experiment [17] and in experiment [18] was inactive. For the same molecule, the AC50 in experiment [11] is 26.6 µM (active).
Turning to `Oc1ccc(/C=C/c2cc(O)cc(O)c2)cc1`, the call in [1], in experiment [2], in [3], in [4], in experiment [5] and in [8] was inactive. In addition, the molecule was classed as inactive in experiment [9], in experiment [10], in experiment [12], in [13], in experiment [17] and in [18]. Further, the AC50 is 74.6 µM (active) in [7], 179 µM (active) in experiment [14], 100 µM (active) in experiment [15] and 24.6 µM (active) in experiment [11].
Turning to `N#Cc1ccc(C(c2ccc(C#N)cc2)n2cncn2)cc1`, the molecule was called inactive in [16], in [6], in experiment [8], in experiment [14], in experiment [9] and in experiment [10]. In addition, the molecule was called inactive in experiment [15] and in experiment [12].
As to `CC(C)(O)Cc1ccccc1`, the molecule was classed as inactive in [16], in experiment [8], in experiment [14], in [9], in experiment [10] and in [15]. Besides, the molecule was classed as inactive in experiment [11] and in experiment [13].
Turning to `Cc1cc(C)n(CO)n1`, the result in experiment [1], in experiment [2], in experiment [3], in [5], in experiment [8] and in experiment [14] was inactive. For the same molecule, the result in [9], in [10], in [11], in experiment [12] and in experiment [13] was inactive.

What is called AC50 is the concentration giving half of the maximal activity seen.
